GBA enhancer: enhancers of human beta-glucosidase activity in Gaucher fibroblasts. L444P Gaucher fibroblasts, 4-MU-glucoside fluorescence, 3 days. 30,000 tested, 0.44% active. P04062. activation, % at 10 µM; in the data active = activation above about 65%;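 also: 0% = vehicle wells and 100% = positive control wells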
Target sequence (P04062 whole entry L483P): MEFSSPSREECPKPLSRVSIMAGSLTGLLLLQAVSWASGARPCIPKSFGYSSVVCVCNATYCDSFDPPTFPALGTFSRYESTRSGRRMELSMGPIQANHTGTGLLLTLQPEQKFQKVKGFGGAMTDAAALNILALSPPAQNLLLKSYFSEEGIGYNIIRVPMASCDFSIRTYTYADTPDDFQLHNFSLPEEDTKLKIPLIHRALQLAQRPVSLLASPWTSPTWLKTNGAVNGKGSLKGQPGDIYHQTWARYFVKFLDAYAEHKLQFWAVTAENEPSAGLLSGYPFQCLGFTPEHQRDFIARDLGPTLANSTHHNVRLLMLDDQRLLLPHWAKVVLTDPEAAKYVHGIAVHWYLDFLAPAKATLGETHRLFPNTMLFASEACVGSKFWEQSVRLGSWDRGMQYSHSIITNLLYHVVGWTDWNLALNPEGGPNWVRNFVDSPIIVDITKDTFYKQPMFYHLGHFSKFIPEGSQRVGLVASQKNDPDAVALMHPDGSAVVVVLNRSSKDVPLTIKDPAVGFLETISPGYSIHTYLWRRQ
* = called active by the depositor. The sample as a whole holds a higher share of hits than the screen did.

SMILES | GBA enhancer
CN(C)C(=O)C1(c2ccccc2)CCN(S(=O)(=O)c2ccccc2)CC1 | -22
CC(C)CCn1nnnc1C(c1ccccc1F)N1CCC(C(N)=O)CC1 (stereo not drawn) | 18
CCN(C(=O)COC(=O)C(Cc1ccccc1)N1C(=O)c2ccccc2C1=O)C1CCS(=O)(=O)C1 (stereo not drawn) | -6
O=C(NCCCN1CCCC1=O)c1ccc2c(c1)NC(=O)C(N1CCOCC1)S2 (stereo not drawn) | -1
CC(C)Oc1cccc(C(=O)Nc2ccccc2N2CCOCC2)c1 | 65*
COc1cc(C2C(C(=O)c3cccs3)=C(O)C(=O)N2Cc2ccco2)cc(OC)c1OC (stereo not drawn) | 1
COCc1nc2ccccc2n1Cc1ccc(Br)cc1 | -19
CC(=O)c1cccc(NC(=O)C=C(C)C)c1 | 1
Cc1ccc(C(=O)C2=C(O)C(=O)N(CCN(C)C)C2c2ccccn2)o1 (stereo not drawn) | 8
O=S(=O)(NCCc1csc(-c2ccccc2)n1)c1ccc2c(c1)OCCO2 | 54
COc1cc(NC(=O)c2ccc3c(=O)n(Cc4ccco4)c(=S)[nH]c3c2)cc(OC)c1OC | 17
O=C1c2ccccc2C(=O)N1CCCc1nc(-c2ccccn2)no1 | -4
O=C(CSc1nnc2c(n1)[nH]c1ccc(F)cc12)OCc1ccccc1 | 76*
CC1=C(C(=O)Nc2ccccc2)C(c2ccncc2)n2nnnc2N1 (stereo not drawn) | -6
COc1ccc(CN2CCOCC2)c(C)c1C | 4
Cn1c(/C(C#N)=C(\O)c2ccc(S(=O)(=O)N3CCCCC3)cc2)nc2ccccc21 | 71*
CCN(C1CCCCC1)S(=O)(=O)c1ccc(C(=O)O)cc1 | -6
O=C(NCCCN1CCCC1=O)c1ccc2c(=O)n(Cc3ccco3)c(=S)[nH]c2c1 | 115*
O=C(CN1CCN(c2ccc(F)cc2)CC1)OCc1ccccc1 | -10
S=c1[nH]nc(Cc2ccccc2)n1Cc1ccco1 | 101*
COC(=O)Nc1nc2c(C)cccc2s1 | -9
COCc1cc(C)nc(SCC(=O)Nc2ccccc2C)c1C#N | 52
Cc1cc(C)cc(N2CCN(C(=O)N3CCOCC3)CC2)c1 | 72*
C=C(C)c1cccc(C(C)(C)NC(=O)NCCCn2ccnc2)c1 | -16
Cc1ccc(N(C=NC#N)CC(=O)N2CCN(c3ccccc3)CC2)cc1 | -36
SMILES | GBA enhancer
CCOC(=O)CN1C(=O)C2(OCCCO2)c2ccccc21 | 0
O=C(NCc1ccco1)c1ccc(NC(=O)C2COc3ccccc3O2)cc1 (stereo not drawn) | -27
COc1cccc(S(=O)(=O)NCc2ccc(C(=O)NCC3CCCO3)cc2)c1 (stereo not drawn) | 2
COc1ccc(N(CC(=O)N2CCC(C)CC2)S(=O)(=O)c2c(C)nn(C)c2C)cc1 | -12
Cc1ccc(C)c(/C(O)=C2\C(=O)C(=O)N(CCCn3ccnc3)C2c2ccncc2)c1 (stereo not drawn) | 84*
Cn1c(CCN2CCCCC2)nc2cc(NC(=O)C3CCCCC3)ccc21 | 10
Cc1ccc(-n2ncc3c(=O)n(CC(=O)NC4CCCC4)cnc32)cc1C | -1
COCc1nnc(NC(=O)c2ccc(S(=O)(=O)N(C)C3CCCCC3)cc2)o1 | 79*
Cc1cccc(CN2CCN(CC(=O)O)C2=O)c1 | 12
CCn1c(CNc2ccc(C)cc2)nnc1SCC(=O)NCc1ccccc1 | -6
O=C1Nc2ccccc2C(O)(C(=O)NCc2ccco2)N1c1ccc(Cl)cc1 (stereo not drawn) | -30
CC1=C(C(=O)OCC2CCCO2)C(c2ccc(C)o2)C2=C(CC(c3ccc(N(C)C)cc3)CC2=O)N1 (stereo not drawn) | -34
CC(NC(=O)CCNS(=O)(=O)c1ccc2c(c1)c(=O)n(C)c(=O)n2C)c1ccccc1 (stereo not drawn) | -28
Cc1csc(NC(=O)CCNS(=O)(=O)c2ccc3c(c2)c(=O)n(C)c(=O)n3C)n1 | 0
CC1=C(C(=O)Nc2cccnc2)C(c2ccncc2)n2nnnc2N1 (stereo not drawn) | 70*
CCOC(=O)c1oc2c(CN3CCCCC3C)c(O)ccc2c(=O)c1-c1ccc(OC)c(OC)c1 (stereo not drawn) | -24
O=C(N1CCOCC1)N1CCN(c2ccccn2)CC1 | 15
CCCCc1ccc(-c2nc(-c3ccncc3)no2)cc1 | 16
COc1ccccc1N1CCN(C(c2ccc(Cl)cc2)c2nnnn2C(C)(C)C)CC1 (stereo not drawn) | -43
CCOC(=O)c1c(C)n(C)c2ccc(OC(C)C(=O)OC)cc12 (stereo not drawn) | 72*
CCOC(=O)c1cc(-c2ccc3c(c2)OCCO3)nc2c1c(C)nn2CCC#N | 19
Cc1nonc1NC(=O)OCCN1CCOC1=O | 88*
COC(=O)c1ccc2c(=O)n(CCCN3CCCC3=O)c(=S)[nH]c2c1 | -7
Cn1c(Sc2nc3ccccc3n2C)nc2ccccc21 | -20
CCC(Sc1nc(C)cc(=O)[nH]1)C(=O)Nc1nc2c(s1)CCCC2 (stereo not drawn) | 81*
SMILES | GBA enhancer
CNC(=O)CN(c1cccc2ccccc12)S(C)(=O)=O | -31
O=C(CCc1nc(-c2ccccc2)no1)NCC1CCCO1 (stereo not drawn) | -9
Cc1cc(C)nc(-n2nc(C)cc2NC(=O)c2cc(=O)c3ccccc3o2)n1 | 11
Cc1cccc(C)c1NC(=O)CSc1nnc(-c2ccoc2C)n1CCc1ccccc1 | 3
Cc1oc(-c2ccc(F)cc2)cc1-c1nn2c(-c3ccoc3C)nnc2s1 | -5
CCc1cccc(NS(=O)(=O)c2c(C)n[nH]c2C)c1 | -4
C/C=C/CSc1nc2c(c(=O)[nH]c(=O)n2C)n1C(C)C | -56
CCC1C(=O)N=C(SCC(=O)Nc2cccc3ccccc23)NC1=O (stereo not drawn) | 4
CCOc1cc(S(=O)(=O)N2CCCCC2)ccc1Cl | -24
O=C(c1ccc(F)cc1)N1CCN(Cc2ccccc2Br)CC1 | -17
CCOC(=O)N1CCN(C(=O)c2ccc3c(=O)n(Cc4ccccc4)c(=S)[nH]c3c2)CC1 | 69*
Cn1c(=O)cc(OCCCC(=O)N2CCN(c3ccccc3)CC2)c2ccccc21 | -59
Cc1ccc(C)c(NC(=O)C2CC=CCC2C(=O)O)c1 (stereo not drawn) | 13
COc1ccc(NC(=O)CN(C)S(=O)(=O)c2cccs2)cc1 | -15
Cc1cccc(OC(C)C(=O)N(Cc2cccs2)C2CCS(=O)(=O)C2)c1C (stereo not drawn) | 6
O=C(Nc1ccccc1)c1ccc(S(=O)(=O)N2CCCC2)cc1 | 4
O=C(NC1CCCCC1)C1CC(O)CN1C(=O)OCc1ccccc1 (stereo not drawn) | -14
CC(CS(=O)(=O)c1cccc2cccnc12)N1CCCCC1 (stereo not drawn) | 108*
CCOc1ccc(-n2cc(C(=O)N3CCC(C)CC3)c3cc(OC)c(OC)cc3c2=O)cc1 | 44
Cc1nc(CNS(=O)(=O)c2ccc3c(c2)OCCO3)cs1 | 5
COc1n[nH]c2nncnc12 | -47
CCC(=O)c1ccc(OCC(O)Cn2cnc3ccccc32)cc1 (stereo not drawn) | -19
Nn1cc(-c2ccccc2)nc1SCC(=O)NC1CCS(=O)(=O)C1 (stereo not drawn) | 20
COC(=O)Cn1cnc2c(C#N)c3n(c2c1=O)CCCCC3 | -11
Cc1ccccc1CS(=O)(=O)Cc1ccc(C(=O)NCCCN2CCOCC2)o1 | 23
SMILES | GBA enhancer
CCN(C(C)=O)c1nnc(CSc2nc3ccccc3s2)s1 | -38
Cc1cc(Cl)ccc1OC(C)C(=O)Nc1ccccc1N1CCOCC1 (stereo not drawn) | -28
CCOC(=O)c1ccc(NC(=O)CSC2=NC(=O)C(CC)C(=O)N2)cc1 (stereo not drawn) | 145*
CCc1nc(SCC(=O)Nc2ccc3c(c2)OCCO3)c2oc3ccccc3c2n1 | -131
Cc1cc(C)n2ncc(C(=O)Nc3ccc4c(c3)OCO4)c2n1 | -7
CCN1CCCC1CNC(=O)C(NC(=O)C1CCC(C)CC1)C(C)C (stereo not drawn) | -7

Source: PubChem BioAssay
